Bioassay records as filed in PubChem.
Only some compounds are listed: those with a hit (about 2.5% of all), similar ones and a draw of the others.
Mito fusion act: qHTS Assay for Small Molecule Inhibitors of Mitochondrial Division or Activators of Mitochondrial Fusion; 320,000 compounds, 0.23% hits; S. cerevisiae fusion-defective mutant growth rescue, CellTiterGlo 48 h; Potency, µM (highest dose often 46.1 µM), for the others: at the top dose growth rescue (activation), actives largely listed as activators; further: potency means the concentration at half of the fitted maximal effect; % of control where 0% means no effect; nearly all actives have a fitted effect of over 45% in size
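Temperature-sensitive fusion-defective S. cerevisiae (e.g. fzo1-1, mgm1-5) were grown with compound in YPEG medium (3% ethanol, 3% glycerol) for 48 hours at 37C. Growth rescue was measured as viability by CellTiterGlo luminescence after 10 minutes at ambient.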
CCT chaperon mod: High-Throughput Screening for Modulators of Cytosolic Chaperonin Activity; purified chaperonin ATPase assay, HTRF ADP detection, 30 min; activity change, % (concentration not given with the values), hits read low; 360,000 compounds, 0.3% hits; AID 651819, 2012; in the data active means activity change below about -30%; further: on the % scale 0 is the no-effect control and ±100 the full control effect
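Enzyme 40 or 20 nM (batch-dependent) in Tris pH 7.4/KCl/MgCl2/DTT; cpd 76 uM single point; ATP 10 uM; 30 min 37 °C; Transcreener ADP HTRF detection, 30 min RT; ratio 665/615.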
Anesthetic bind: qHTS Assay for Identification of Novel General Anesthetics; 350,000 compounds, 0.074% hits; Potency, µM (series often up to 77.5 µM), for the others: at the highest dose activity change, negative = displacement, hits mostly inhibitors; AID 485281, 2010; Ferritin light chain (Equus caballus), P02791; apoferritin/1-aminoanthracene competitive binding, fluorescence; further: potency means the concentration at half of the fitted maximal effect; on the % scale 0 is the no-effect control and ±100 the full control effect; nearly all actives have a fitted effect of over 20% in size
Target sequence (P02791 2-175 limits assumed): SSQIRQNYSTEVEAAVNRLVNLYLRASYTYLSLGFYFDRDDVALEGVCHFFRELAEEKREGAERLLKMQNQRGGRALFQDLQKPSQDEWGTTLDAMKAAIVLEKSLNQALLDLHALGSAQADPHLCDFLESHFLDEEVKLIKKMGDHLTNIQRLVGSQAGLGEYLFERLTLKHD
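Horse-spleen apoferritin (10 uM) was mixed with 50% saturated 1-aminoanthracene in PBS, exposed to compounds for 10 min at room temperature, and read for fluorescence (ex 380 nm, em 535 nm). Competitive displacement was fitted with a four-parameter Hill equation.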
pAkt inh: HTS Assay for Inhibitors of Akt Phophorylation: Primary Screen | Neuro2A IGF-stimulated pAkt S473 HTRF, 20 min; hits give low values | activity change, % for hits at 50 µM | 360,000 compounds, 0.32% hits | AID 651550, 2012; in the data active means activity change below about -80%; inconclusive means mostly about -51% to -80%; further: on the % scale 0 is the no-effect control and ±100 the full control effect
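Neuro2A cells (4,500/well, DMEM with 0.5% FBS) were treated with compound at a single 50 µM final concentration, stimulated with 6 nM IGF for 20 min at 37 °C, and lysed. Phospho-Akt Ser473 was read by HTRF as 665/615 ratio ×10^4.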
TDP-43 yeast inh: qHTS of TDP-43 Inhibitors | TDP-43 expressing yeast growth rescue, BacTiter-Glo, 24 h | Potency, µM (doses to about 46.1 µM), without a hit: at the highest dose growth rescue (activation), hits mostly activators | 410,000 compounds, 1.8% hits; further: potency means the concentration at half of the fitted maximal effect; % of control where 0% means no effect; nearly all actives have a fitted effect of over 50% in size
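Galactose-induced TDP-43 yeast, OD600=0.02, compound pinned; 24 hr, 30 deg C; BacTiter-Glo luminescence for growth. Inhibitors of TDP-43 toxicity read as activators.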
aSyn yeast inh: qHTS of alpha-syn Inhibitors; 370,000 compounds, 0.14% hits; AID 652106, 2013; Yeast expressing alpha-synuclein, growth rescue, BacTiter-Glo, 24 h; Potency, µM (series often up to 46.1 µM), for inactives: top-dose growth rescue (activation), usual class: activators; further: potency means the concentration at half of the fitted maximal effect; % of control where 0% means no effect; nearly all actives have a fitted effect of over 65% in size
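Readout is rescue of growth in alpha-synuclein-expressing yeast, so inhibitors of toxicity appear as activators. Growth after 24 hr at 30 deg C in galactose medium is quantified by luminescence.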
* hit, by the source's call; i = inactive; ? = inconclusive; nt = not tested or not shown. Unless noted, the call rests on the fitted dose curve; in most records, active means well fitted curve in the direction sought with a large enough effect; inconclusive means small, poorly fitted or top-dose-only effect, or another doubt; inactive means no such curve, though single readings can be large; an effect the other way counts as inactive or inconclusive.

SMILES	Mito fusion act	CCT chaperon mod	Anesthetic bind	pAkt inh	TDP-43 yeast inh	aSyn yeast inh
CC(C)(C)OC(=O)N1CCC(c2c(C(=O)NCc3ccco3)cnn2-c2ccc(F)cc2)CC1	nt	nt	-23%	nt	8%	nt
O=C(/C=C/c1ccco1)N1CCN(c2ncccn2)CC1	1%	-1	0%	i	10%	-2%
CCOC(=O)N/N=C/c1cn(CCCOc2ccccc2)c2ccccc12	14%	-1	-3%	i	11µM*	9%
COc1ccc(-c2nc3sc(CCNC(=O)c4ccc(Br)o4)c(C)n3n2)cc1	nt	nt	1%	nt	11µM*	nt
COCCNc1nc(C)nc2c1nc(-c1ccccc1)n2CCN(C)C	nt	nt	-3%	nt	nt	nt
Cc1ccc(COC(=O)c2nn(C)c(=O)c3ccccc23)cc1	9%	-6	-9%	i	6%	1%
COc1cccc(-c2cc(=O)c3ccc(OC)cc3o2)c1	nt	nt	-19%	nt	nt	nt
O=C1c2cccnc2C(=O)N1c1nc(-c2ccccc2)cs1	nt	nt	nt	nt	nt	1%
CC(C)C(=O)Nc1nc(-c2ccccc2)ns1	13%	-1	3%	i	13µM*	-15%
Cn1ccc2c(-c3ccc(C(=O)O)cc3)cc3c(c21)C1CCC3C1 (stereo not drawn)	nt	0	nt	i	28µM*	-2%
O=c1c2sccc2nc(SCc2ccc([N+](=O)[O-])cc2)n1Cc1ccccn1	27%	-7	-17%	i	22µM*	3%
Cc1ccc(N(C)C(=O)C2CCN(S(=O)(=O)c3cn(C)cn3)CC2)cc1	nt	nt	56%	nt	0%	nt
N#Cc1c(N)nc2c(c1-c1ccc3c(c1)OCO3)CCc1ccccc1-2	?	2	117%	i	32µM*	8%
COc1ccc(CNCc2ccncc2)cc1OC	1%	-65*	-1%	i	17%	0%
O/N=C(/CI)c1ccc2ccccc2c1	nt	nt	nt	nt	nt	4%
CC(C)(C)c1csc(NNC(=O)c2ccc(Cl)cc2)n1	-5%	-2	-22%	i	-18%	18µM*
O=[N+]([O-])c1ccccc1-c1cc(-c2cc(Cl)ccc2O)n[nH]1	2%	-3	?	i	13µM*	0%
Nc1ccc2c(c1)C=C/C2=C\c1ccccc1	nt	nt	nt	nt	nt	2%
CC12CCC(C(=O)N3CCc4ccccc43)(CC1=O)C2(C)C (stereo not drawn)	14µM*	0	?	i	?	13%
CNC(=O)c1cccc(-n2c(C)nc3cccnc32)c1C	nt	nt	-7%	nt	8%	nt
COc1ccc(-c2noc(-c3ccccc3C(=O)NCc3ccco3)n2)cc1	-2%	0	-12%	-110%*	10%	-12%
COc1ccc(NC(=O)C2C3C=CC4(O3)C2C(=O)N(CCN2CCCCC2)C4C(=O)NC2CCCC(C)C2C)cc1 (stereo not drawn)	32µM*	-1	1%	i	-9%	1%
Cc1cccc(OCCCSc2nc3ccccc3[nH]2)c1	2%	0	-22%	i	20µM*	-16%
CCOc1ccc2nc(N(Cc3cccnc3)C(=O)c3cccs3)sc2c1	nt	nt	-14%	nt	14µM*	nt
CC(C)(C)C(=O)COc1ccccc1[N+](=O)[O-]	-2%	-48*	?	i	10%	0%
Cc1c(C(=O)N2CCN(CC(=O)Nc3ccccc3Cl)CC2)oc2ccc(Br)cc12	?	-2	nt	i	13µM*	-6%
O=C(Cc1ccc(OCc2ccccc2)cc1)NO	nt	nt	nt	nt	nt	4%
O=C(Cn1sc2ccccc2c1=O)Nc1ccccc1	nt	-3	nt	i	9%	-8%
